Where “and” joins values, the source holds several entries; their conditions need not be identical. Identical values can stand only once. In all, about 360,000 compounds went through this assay and about 11,000 (3.1%) were called active. Shown is part of a subset that was picked to be rich in actives. A number with no mark means an inactive call. Rule as the data show it: active = activity change below about -30%; inactive = the rest.

From PubChem BioAssay AID504652 (National Center for Advancing Translational Sciences (NCATS), 2011) come the findings set out here.
% is scaled to controls: 0 for no effect and ±100 for the full control effect.

Chain of D(1A) dopamine receptor (Homo sapiens) (P21728 whole entry, looked up): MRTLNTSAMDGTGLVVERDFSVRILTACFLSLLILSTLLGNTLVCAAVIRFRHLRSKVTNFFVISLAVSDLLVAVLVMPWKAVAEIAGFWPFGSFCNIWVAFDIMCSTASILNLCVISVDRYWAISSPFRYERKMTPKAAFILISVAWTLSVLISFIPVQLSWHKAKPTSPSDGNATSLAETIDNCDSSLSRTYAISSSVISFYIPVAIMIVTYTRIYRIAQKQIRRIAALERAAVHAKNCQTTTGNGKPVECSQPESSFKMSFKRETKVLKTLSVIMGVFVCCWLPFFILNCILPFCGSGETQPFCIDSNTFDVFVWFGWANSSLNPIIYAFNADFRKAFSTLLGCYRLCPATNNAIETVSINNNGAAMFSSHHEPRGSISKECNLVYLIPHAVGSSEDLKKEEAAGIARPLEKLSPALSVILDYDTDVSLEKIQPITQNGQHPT

The target of this experiment is D(1A) dopamine receptor (Homo sapiens) (UniProt P21728). The experiment is described as follows: Antagonist of Human D 1 Dopamine Receptor: qHTS. As to conditions: HEK293 TREx D1 cells, calcium flux, dopamine EC80; at 10 µM; hits give low values. From the text:
Dopamine receptors (DARs) are involved in the etiology and/or therapy of a number of neuropsychiatric and endocrine disorders. For instance, all receptor-based antiparkinsonian drugs work via stimulating the […] DAR subtype whereas all FDA-approved antipsychotic agents are antagonists of this receptor. […] There are three different types of allosteric modulators that we are seeking, two of which will stimulate or augment receptor signaling, allosteric agonists and potentiators, while the third, allosteric antagonists, will attenuate receptor signaling. The present primary screening assay measures compound antagonism after an EC80 addition of dopamine by tracking calcium flux in a […], inducible Hek293 Trex D1 cell line. NIH Chemical Genomics Center [NCGC] NIH Molecular Libraries Probe Centers Network [MLPCN] MLPCN Grant: NS064831-01 Assay Submitter (PI): David Sibley
Freshly passaged cells are plated in 1536 well black, clear bottom plates at a density of 4000 cells/well in 3 ul of complete media containing 1x tetracycline inducer. After an overnight incubation at 30 C in 5% CO2, cells are loaded with 2 ul of the no wash Calcium Assay Kit (ABD Bioquest) and incubated at room temperature for 30 to 90 minutes. Agonist read: A 10 cycle (1 second/cycle) baseline measurement is taken and then the FDSS online 1536 pintool delivers 23 nl of compound library (as well as dopamine controls) to the plate. The plate is measured for kinetically at 1 cycle/sec for 180 seconds. Following the 180 second read, 1 ul of an EC80 (negative modulation assay) is delivered by an onboard pipette head. Measurements are taken kinetically for an additional 180 seconds.
(Quantitative high-throughput screening tests each substance at several concentrations.)
Regarding `COC(=O)[C@H](Cc1ccccc1)NC(=O)Nc1ccc(S(N)(=O)=O)cc1`, the activity change, negative = inhibition is -6.59%.
The figure for `CC1CCN(S(=O)(=O)c2ccc3c(c2)N(CC(=O)NCCc2ccccc2)C(=O)CO3)CC1` is 1.55%; for `Cc1cccc(Cn2c(SCc3ccc(C(=O)N4CCC(C)CC4)cc3)nc3ccncc32)c1` it is -18.5%.
With `Cc1cc(Cl)ccc1OCCCC(=O)Nc1cccc(-n2cnnn2)c1` the figure was -32.2% (active); with `O=c1c(=O)n(Cc2c(F)cccc2Cl)ccn1Cc1ccccc1`, -3.28%.
With `CCc1cccc(CC)c1NC(=O)Cn1c(=O)c(-c2cc(C)ccc2NC(C)=O)nc2ccccc21` the figure was -15.1%; with `COc1ccc(N2CCN(C(=O)CCSCc3ccccc3F)CC2)cc1`, -20.6%.
On to `COc1ccccc1-n1c(C)nc2cc(C(=O)NCc3ccc4c(c3)OCO4)ccc21`, for which the activity change, negative = inhibition was -36.2% (active).
With `COc1ccc(-c2noc(CCCC(=O)NC3CCCC3)n2)cc1OC`, the activity change, negative = inhibition is -31.9% (active).
The figure for `CCN(CC)S(=O)(=O)c1cc(C(=O)Nc2ccccn2)ccc1C` is 5.43%; for `COc1ccc(C(=O)COC(=O)c2ccc([N+](=O)[O-])s2)cc1OC` it is 3.97%; for `Cc1ccc2oc3c(c(=O)c2c1)C(c1ccc([N+](=O)[O-])cc1)N(CCCN1CCOCC1)C3=O` (configuration not stated) it is -8.02%.
Take `Cc1ccc(OCCCCN2CCCCC2)c(Br)c1`: the activity change, negative = inhibition was -23.4%.
Consider `O=C(Nc1cccc(O)c1)c1ccc(C(=O)c2ccccc2)o1`, for which the activity change, negative = inhibition is -9.29%.
`COc1ccc(S(=O)(=O)n2nc(C)c(S(=O)(=O)N3CCCCCC3)c2C)cc1`: the activity change, negative = inhibition was 5.83%.
The figure for `CN(c1ccccc1)S(=O)(=O)c1cccc(NC(=O)Cc2c(F)cccc2Cl)c1` is -47.4% (active).
With `CCOC(=O)c1c(S(=O)(=O)NCC(=O)Nc2ccc(Cl)c(C(F)(F)F)c2)c(C)n(C)c1C` the figure was -17.1%.
The figure for `NS(=O)(=O)c1ccc(NC(=O)C(=O)Nc2ccc3nc4n(c(=O)c3c2)CCCCC4)cc1` is -3.24%; for `O=C1OC(C(=O)Nc2cccc(Br)c2)Cc2ccccc21` (configuration not stated) it is 3.01%.
For the molecule `Cc1nn(-c2ccc(N3CCCCC3)nn2)c(C)c1CCC(=O)NCc1ccccc1F`, the activity change, negative = inhibition was -7.94%.
Regarding `CN1CCN(C(CNC(=O)c2ccccc2F)c2ccc3c(c2)OCO3)CC1` (configuration not stated), the activity change, negative = inhibition was 8.69%.
The figure for `CC1CCCN(CCOCCOc2ccccc2-c2ccccc2)C1` (configuration not stated) is -48.5% (active); for `CC1=C(c2ccc(Cl)cc2)S(=O)(=O)N=C1N1CCN(c2cc(C)ccc2C)CC1` it is 3.21%.
For `COc1ccccc1NC(=O)Cn1cnc2ccc(S(=O)(=O)N3CCC(C)CC3)cc2c1=O`, the activity change, negative = inhibition is 0.0222%.
With `CC(=O)c1ccc(N2CCN(C3C(=O)c4ccccc4N3C(C)=O)CC2)cc1` (configuration not stated) the figure was 3.13%; with `Cc1c(C(=O)NC(C)C2CC3CCC2C3)cccc1[N+](=O)[O-]` (configuration not stated), 18.8%; with `CC(=O)Nc1ccc(NC(=O)C2CCCN(S(=O)(=O)c3ccc(Cl)cc3)C2)cc1` (configuration not stated), -19.3%.
`O=C(Nc1ccccc1)c1nnsc1S(=O)(=O)c1ccc(Cl)cc1`: the activity change, negative = inhibition is -31.4% (active).
On to `COc1ccc(N2CCN(c3nc(-c4ccccc4F)nc4ccccc34)CC2)cc1`, for which the activity change, negative = inhibition is -14.4%.
For the molecule `CCN(CC)c1nc(-c2ccccc2)cc(C(F)(F)F)c1C#N`, the activity change, negative = inhibition is -72.6% (active).
Take `CC(=O)Nc1ccc(S(=O)(=O)N2CCCC2C(=O)O)cc1` (configuration not stated): the activity change, negative = inhibition is 2.28%.
Turning to `CC(=O)Nc1ccc(NS(=O)(=O)c2ccc3c(c2)NC(=O)CC(=O)N3)cc1`, the activity change, negative = inhibition is 19.3%.
For the molecule `CCOC(=O)C(=CNNc1ccsc1C(=O)OC)C(=O)OCC`, the activity change, negative = inhibition is 12.1%.
The figure for `Cc1cccc(NS(=O)(=O)c2ccc(-c3cnc(C4CC4)o3)cc2)c1` is -44.9% (active).
The figure for `O=C(CCC(=O)N1CCCC1)Nc1ccc([N+](=O)[O-])cc1` is 15.5%.
The figure for `COc1cccc(CNC(=O)Cc2csc3nc(-c4ccccc4)cn23)c1` is 8.74%; for `CCN(CCn1cccn1)Cc1cn[nH]c1-c1ccc(OC)cc1F` it is 0.481%; for `Cc1ccccc1NC(=O)Cn1c(=O)n(Cc2ccco2)c(=O)c2ccc(C(=O)NC3CCCC3)cc21` it is -18.2%.
As for `COc1ccc(C2Sc3ccccc3NC3=C2C(=O)c2ccccc23)c(OC)c1OC` (configuration not stated), the activity change, negative = inhibition is -5.17%.
The figure for `COc1cccc(C2/C(=C(/O)c3ccc(F)cc3)C(=O)C(=O)N2CCN(C)C)c1` (configuration not stated) is -3.01%.
As for `Cc1ccc2nc(C)c3c(c2c1)N(c1ccccc1)CC3`, the activity change, negative = inhibition was -47.3% (active).
The figure for `CCOc1cc(C2C(C(=O)OC)=C(C)NC3=C2C(=O)c2ccccc23)ccc1O` (configuration not stated) is -1.02%; for `CC1=C(C(=O)OCc2ccc(C)cc2)C(c2c(Cl)cccc2Cl)CC(=O)N1` (configuration not stated) it is 4.89%.
With `Cc1ccc(Cl)cc1NC(=O)CCC(=O)N1CC(C)Sc2ccccc21` (configuration not stated) the figure was 0.985%; with `COc1ccc(C(=O)OCC(=O)c2ccc(Cl)s2)c(OC)c1OC`, -34.5% (active).
Turning to `CN1CCOc2cc(S(=O)(=O)N3CCN(S(=O)(=O)c4c(F)cccc4F)CC3)cnc21`, the activity change, negative = inhibition was 1.83%.
With `CN1CCN(C(=O)/C(=C\c2ccc3c(c2)OCO3)NC(=O)c2cccs2)CC1` the figure was -1.26%.
Consider `Cc1nc(N2CCOCC2)c2c(C(=O)NCc3cccc(Cl)c3)c(C)oc2n1`, for which the activity change, negative = inhibition was 6.25%.
The figure for `COc1ccc(-c2nn(CC(=O)Nc3ccccc3F)c3c2cnc2ccc(F)cc23)cc1` is -0.202%; for `O=C(NC1CCCCC1)c1ccc(Cn2c(SCc3ccccc3)nc3cccnc32)cc1` it is -1.21%.
Turning to `COc1ccc(C(=O)CCc2ccccc2O)c(OC)c1`, the activity change, negative = inhibition is -22.2%.
Regarding `CCOC(=O)C(Cc1ccccc1)NC(=O)CCc1c(C)nc2c(c(C)nn2-c2ccc(C)c(C)c2)c1C` (configuration not stated), the activity change, negative = inhibition was -20.6%.
With `O=C(NCCNc1ccc([N+](=O)[O-])cc1Cl)c1ccccc1F` the figure was -1.54%; with `COC(=O)c1ccc(NC(=S)Nc2cccc(C)n2)cc1`, -4.64%.
The figure for `COc1cc(C(=S)N2CCOCC2)cc(OC)c1OC(=O)c1cc([N+](=O)[O-])cc([N+](=O)[O-])c1` is -2.9%.
With `O=C(CCSCc1ccccc1F)N1CCN(c2ccc(Cl)cc2)CC1` the figure was -33.3% (active); with `CCOC(=O)N1CCN(c2c(NCCN3CCN(c4ccccc4F)CC3)c(=O)c2=O)CC1`, -21.9%; with `COC(=O)c1ccccc1NS(=O)(=O)c1ccc2[nH]c(=O)[nH]c2c1`, 9.8%.
As for `COc1ccc(C)cc1NC(=O)C(=O)NCCc1sc(-c2cccc(C)c2)nc1C`, the activity change, negative = inhibition is -28.6%.
The figure for `Cc1ccc(C)c(S(=O)(=O)n2cnc3ccccc32)c1` is 1.78%.
For the molecule `CCc1nn(CCCC(=O)NC(C)c2ccccc2)c(=O)c2cc3occc3n12` (configuration not stated), the activity change, negative = inhibition is 5.05% and -4.27%.
Regarding `Cc1cccc(N2CCN(C3=C(c4ccccc4)C(=O)c4ccccc43)CC2)c1C`, the activity change, negative = inhibition is 18%.
With `COc1ccc(S(=O)(=O)N2CCOCC2)c(C)c1C` the figure was -50.9% (active).
With `CCCN(CC1COc2ccccc2O1)C(=S)Nc1ccc(C)cc1` (configuration not stated) the figure was -12.3%.
As to `CCCCNC(=O)CSc1nc2cc3c(cc2c(=O)n1CCCCCC(=O)NCc1ccc2c(c1)OCO2)OCO3`, the activity change, negative = inhibition was -9.04%.
With `COc1cc(OC)cc(C(=O)Nc2c(C(=O)Nc3ccc(F)cc3)oc3ccccc23)c1` the figure was -9.05%.
Turning to `COc1cc2nc(NCC(C)c3ccccc3)n3nc(-c4ccccc4)nc3c2cc1OC` (configuration not stated), the activity change, negative = inhibition was -4.86%.
The figure for `COc1ccc(CNC(=O)c2cc3c(=O)[nH]c4ccccc4c3s2)cc1` is -33.6% (active); for `CN(Cc1ccccc1)C(=O)c1cn(C)c2ccc(S(=O)(=O)N(C)C3CCCCC3)cc2c1=O` it is -6.93%.
`COc1cc(C(=O)NNC(=O)c2ccc(S(=O)(=O)N3CCCCC3)cc2)cc(OC)c1OC`: the activity change, negative = inhibition was -4.12%.
Consider `CCOc1ccc(CCNC(=O)c2ccc3c(c2)sc2nc(-c4ccc(F)cc4)cn23)cc1OCC`, for which the activity change, negative = inhibition is 0.197%.
The figure for `COc1cccc(C2=CC(=O)C[C@H](c3ccc(OC)c(OC)c3)C2)c1` is -42.8% (active); for `CCc1ccc(S(=O)(=O)c2nnn3c2nc(NCc2ccccc2OC)c2cc(Cl)ccc23)cc1` it is 2.93%; for `O=C(CN1CCc2cc3c(cc2C1)OCCCO3)Nc1ccccc1` it is -19.4%.
Regarding `Cc1cc(Cl)c(S(=O)(=O)NCC2CCCO2)cc1OCC(N)=O` (configuration not stated), the activity change, negative = inhibition was -3.64%.
Consider `COC(=O)CCc1sc(Nc2ccc(Br)cc2)nc1-c1ccc(OC)cc1`, for which the activity change, negative = inhibition was -33.1% (active).
With `COc1cc(OC)cc(-c2nc3nc(C)c(CCC(=O)Nc4ccccc4)c(C)n3n2)c1` the figure was 2.44%.
The figure for `O=C(NCCCN1CCCC1=O)c1ccc(S(=O)(=O)Nc2ccccc2)cc1` is 4.25%; for `Cc1cccc(CSc2nc3ccncc3n2Cc2ccc(C(=O)O)cc2)c1` it is 14.5%; for `COC(=O)c1scc(-c2ccc(C)cc2)c1S(=O)(=O)Nc1cc(Cl)c(OC)cc1OC` it is 10.2%.
On to `CCOC(=O)N/N=C/c1cn(Cc2ccccc2Cl)c2ccccc12`, for which the activity change, negative = inhibition was -33.9% (active).
With `CN1CCN(C(=O)C2C3C=CC(C3)C2C(=O)O)CC1` (configuration not stated) the figure was -15.3%; with `CC(=O)c1sc(NC(=O)CCN2C(=O)C3CC=CCC3C2=O)nc1-c1ccccc1` (configuration not stated), 2.17%.
With `CC(=O)Nc1cc(C(=O)NCc2ccc(F)cc2Cl)ccc1Sc1ccc(Cl)cc1` the figure was 9.87%; with `CCOc1ccc(CCNC(=O)c2cc3c(=O)n(C)c4ccccc4c3n2C)cc1`, -46.8% (active); with `CCOC(=O)c1c(C)[nH]c(C)c1S(=O)(=O)N1CCCC(C(=O)NCc2ccccc2Cl)C1` (configuration not stated), -3.63%.
The figure for `CN(Cc1ccccc1)C(=O)c1ccc(COc2ccccc2)cc1` is -60.8% (active).
